According to PubChem BioAssay AID2797 (The Scripps Research Institute Molecular Screening Center, 2010):
Out of some 320,000 compounds screened, about 820 (0.26%) were called active. This is one part of a sample in which actives are shown more often than they occur.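 How the source made its calls: active means activation above the mean activation of all tested compounds plus 3 SD, per screening run (cut at about 20% in these data); inactive means the rest.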

Molecular target: Vasopressin V1a receptor (Homo sapiens) (UniProt P37288)
Sequence (P37288 whole entry, looked up): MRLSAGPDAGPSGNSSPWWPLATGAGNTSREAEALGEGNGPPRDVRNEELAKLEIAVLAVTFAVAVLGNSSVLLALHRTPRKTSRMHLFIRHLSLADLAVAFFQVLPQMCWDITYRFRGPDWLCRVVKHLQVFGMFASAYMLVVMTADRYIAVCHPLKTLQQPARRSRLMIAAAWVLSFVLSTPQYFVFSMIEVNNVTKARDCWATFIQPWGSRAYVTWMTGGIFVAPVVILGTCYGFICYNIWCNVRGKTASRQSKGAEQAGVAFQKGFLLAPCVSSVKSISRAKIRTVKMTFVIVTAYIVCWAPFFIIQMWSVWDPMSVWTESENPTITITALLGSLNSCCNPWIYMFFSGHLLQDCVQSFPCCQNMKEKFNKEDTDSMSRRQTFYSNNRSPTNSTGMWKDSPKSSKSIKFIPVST
Experiment: V1R activation via calcium rise – fluorescence, CHO-V1R cells, counter-screen for OXTR agonist project, primary screen (AID 2797);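 further: signal is peak over basal fluorescence ratio across a 100 second FLIPR read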
Settings: Fluo-8 calcium fluorescence, agonist mode, at 3 µM, hits give high values, 0% DMSO, 100% 3 nM vasopressin

Row | Compound | activation
1 | CN1/C(=C\C=C2\N=C(c3ccc(F)cc3)OC2=O)C(C)(C)c2ccccc21 | 2.99% (inactive)
2 | Nc1ccc2nc3c(=O)[nH]c(=S)[nH]c3nc2c1 | 33.2% (active)
3 | COc1cc(OC)c(N2CC(C(=O)Nc3cc(Cl)ccc3N3CCOCC3)CC2=O)cc1Cl (configuration not stated) | 2.59% (inactive)
4 | CCN(CC)c1ccc2oc(=O)c(C)nc2c1 | 24.3% (active)
5 | CCCCc1nc2cc(C(=O)NCCc3cnn(C)c3)ccc2o1 | 1.32% (inactive)
6 | Cc1cccc(C(=O)OC(C)CN2CCCC2)c1 (configuration not stated) | -0.62% (inactive)
7 | O=C(Nc1ccc(Cl)cc1)Nc1ccc(Oc2cccnc2)nc1 | 15.2% (inactive)
8 | CCOc1ccc(C(=O)Nc2ccc(S(=O)(=O)NCC3CCCO3)cc2)cc1OCC (configuration not stated) | 1.35% (inactive)
9 | COc1ccc(C(=O)C2CCCN(Cc3cccn3-c3ccccn3)C2)c(C)c1 (configuration not stated) | 8% (inactive)
10 | O=C(NC(=S)Nc1ccccc1N1CCCCC1)c1ccc(F)cc1 | -0.81% (inactive)
11 | COc1ccc(CCC(=O)c2ccc(OC)cc2)cc1 | -0.9% (inactive)
12 | Cc1ccc(CNC(=O)c2ccc3c(c2)S(=O)(=O)c2ccccc2C3=O)cc1 | -0.95% (inactive)
13 | C=CCOc1cccc(C2C(C(=O)c3ccc(C)o3)=C(O)C(=O)N2c2nnc(C)s2)c1 (configuration not stated) | 78.1% (active)
14 | O=C1C=CN2CCCC2CC1 (configuration not stated) | 0.74% (inactive)
15 | O=C(O)/C=C/c1ccc(OCCCF)cc1 | 0.21% (inactive)
16 | COc1ccc(CCNC(=O)CSc2nc(-c3ccc(OC)c(OC)c3)ccc2C#N)cc1 | -0.68% (inactive)
17 | Cc1nn(C)cc1N1C(=O)c2cccc3c(N)ccc(c23)C1=O | 66.8% (active)
18 | Cc1onc(-c2ccccc2)c1C(=O)NNC(=S)NC(=O)c1ccc(F)cc1 | 21.1% (active)
19 | CCN(CC)c1ccc2cc(C(N)=O)/c(=N\NC(=O)c3ccncc3)oc2c1 | 27.3% (active)
20 | CC(C)C(=O)Nc1cccc(NC(=S)NC(=O)C(c2ccccc2)c2ccccc2)c1 | 6.96% (inactive)
21 | CCOc1ccc(Cn2nnc(C(=O)NCc3ccccc3)c2N)cc1 | 27.1% (active)
22 | Cc1cnc(C(=O)OCc2c(C)cc(C(C)(C)C)cc2C)cn1 | -0.09% (inactive)
23 | CCCc1ccc(OCC(=O)NNC(=S)NC(=O)c2ccco2)cc1 | 19.5% (inactive)
24 | Cc1nc(-c2ccc(Cl)cc2)sc1C1(C)CC(c2ccccc2F)=NO1 (configuration not stated) | 0.6% (inactive)
25 | CCC(C(=O)Nc1ccc(C(C)C)cc1)c1ccccc1 (configuration not stated) | 40.7% (active)

Row | Compound | activation
26 | CCOc1ccc2[nH]c3nc(SCC(=O)NC4CCCC4)nnc3c2c1 | 1.39% (inactive)
27 | O=C(CN1CCCCCC1)Nc1ccc(S(=O)(=O)N2CCCCC2)cc1 | 0.94% (inactive)
28 | CC(C)CC1(C)NC(=O)N(CC(=O)Nc2ccc3c(c2)OCCO3)C1=O (configuration not stated) | 1.53% (inactive)
29 | O=C(NNC(=O)c1ccccc1[N+](=O)[O-])Nc1ccccc1C(F)(F)F | 0.06% (inactive)
30 | COc1ccc(N(C(=O)c2ccc(C)cc2)S(=O)(=O)c2cccs2)cc1 | 0.59% (inactive)
31 | CCN(CC)C(CNC(=O)CSc1nnnn1-c1cccc(F)c1)c1ccco1 (configuration not stated) | -0.26% (inactive)
32 | CC(C)(C)S(=O)(=O)c1ccccc1-c1noc(-c2ccccc2)c1C(N)=O | 0.13% (inactive)
33 | Cc1cccc(-c2nc3ccccc3c(=O)n2NC(=O)Cc2ccc(Cl)cc2)c1 | 4.01% (inactive)
34 | C=CCOCCN(C)C1=NS(=O)(=O)c2ccccc21 | -0.21% (inactive)
35 | CCCN(CC1COc2ccccc2O1)C(=S)Nc1ccc(C)cc1 (configuration not stated) | -0.74% (inactive)
36 | CCC(C)C(=O)Nc1cc([N+](=O)[O-])ccc1Cl (configuration not stated) | -0.34% (inactive)
37 | O=C(CCCN=C1NS(=O)(=O)c2ccccc21)OCC(=O)c1ccc(F)c(F)c1 | 22.6% (active)
38 | COCCCNC(=S)NC(=O)c1ccccc1 | 1.26% (inactive)
39 | COc1ccc(S(=O)(=O)NCC(c2ccc(C)cc2)N2CCN(C)CC2)cc1OC (configuration not stated) | 0.61% (inactive)
40 | COc1cc(OC)cc(C(=O)NCC(=O)OCC(=O)NC(C)CCc2ccccc2)c1 (configuration not stated) | -0.08% (inactive)
41 | Fc1ccc(NC(=S)N2CCc3[nH]c4ccccc4c3C2)cc1 | 4.06% (inactive)
42 | CC1CCCC(NC(=O)c2cc(S(=O)(=O)N3CCCCC3)ccc2Cl)C1C (configuration not stated) | -0.2% (inactive)
43 | CC(Oc1ccc2ccccc2c1)C(=O)NNC(=S)NC(=O)c1ccco1 (configuration not stated) | 23% (active)
44 | Cc1cc(C(=O)CC#N)c(C)n1-c1c(C)n(C)n(-c2ccccc2)c1=O | 1.66% (inactive)
45 | CN(C)c1ccc(/C=C2\NC(=S)N(Cc3ccccc3)C2=O)cc1 | 70.8% (active)
46 | CCC(C(=O)OCC(=O)Nc1ccc(C(=O)Nc2ccc(OC)cc2)cc1)c1ccccc1 (configuration not stated) | 6.96% (inactive)
47 | C[C@H](NC(=O)c1nc[nH]c1C(=O)NCC(=O)OC(C)(C)C)c1ccccc1 | -0.3% (inactive)
48 | O=C1Nc2ccccc2/C1=C/c1ccnc2ccccc12 | 3.16% (inactive)
49 | Cc1cc(N2C(=O)C(O)=C(C(=O)c3ccc(C)o3)C2c2ccc(OCc3ccccc3)cc2)no1 (configuration not stated) | 0.41% (inactive)
50 | NC(N)=Nc1nc2ccc(Br)cc2c(=O)[nH]1 | 0.39% (inactive)

Row | Compound | activation
51 | COC(=O)C1=C(C(=O)OC)C(c2cc([N+](=O)[O-])ccc2O)c2sc(=O)[nH]c2S1 (configuration not stated) | 0.68% (inactive)
52 | S=c1nccc(-c2cc(Cl)sc2Cl)[nH]1 | 0.23% (inactive)
53 | COC(=O)Cc1ccc(NC(=S)NCc2ccc(Cl)cc2)cc1 | 10% (inactive)
54 | COc1cc(OC)cc(C(=O)N[C@H](C(=O)OCC(=O)NC(C)c2ccccc2)C(C)C)c1 (some centres not stated) | 68.5% (active)
55 | CC1CCN(c2c(NCc3ccc(C(=O)NCc4ccccc4)cc3)c(=O)c2=O)CC1 | 0.76% (inactive)
56 | C=CCOc1cccc(C2C(C(=O)c3ccc(C)o3)=C(O)C(=O)N2CCCn2ccnc2)c1 (configuration not stated) | -0.49% (inactive)
57 | OCCN(Cc1ccccc1)Cc1ccc(Cl)cc1 | 0.58% (inactive)
58 | COc1cc(OC)c(-n2cc(-c3ccc(Cl)cc3)[nH]c2=O)cc1Cl | 38.5% (active)
59 | Cc1cc(NC(=O)CCC(=O)N(CC(=O)NCC2CCCO2)c2ccccc2)no1 (configuration not stated) | -0.14% (inactive)
60 | NC(=O)c1cc(-c2cccnc2)nc2ccc(Br)cc12 | -0.49% (inactive)
61 | Cc1cccc(NC(=O)CN2CCCN(S(=O)(=O)c3ccc(Br)s3)CC2)c1 | 1.99% (inactive)
62 | CC1CCc2[nH]c3ccc(C(=O)N(C)CC(=O)Nc4cccc(F)c4)cc3c2C1 (configuration not stated) | 0.41% (inactive)
63 | COC(=O)c1sc(-c2ccc(C(C)(C)C)cc2)cc1NC(=O)/C=C/C(=O)O | 28.5% (active)
64 | COc1ccc(C(=O)NNC(=S)NC(=O)c2ccccc2[N+](=O)[O-])cc1 | -0.34% (inactive)
65 | Nc1c(C(=O)c2cccs2)sc2nsc(SCCN3CCCCC3)c12 | 34.8% (active)
66 | CCCCCCn1cc(C(=O)O)c(=O)c2cc(F)c(N3CCCCC3)cc21 | 1% (inactive)
67 | CCN(CC)C(=O)N(CC)Cc1ccccc1 | 0.23% (inactive)
68 | CCOC(=O)Cn1c(=O)oc2cc(S(=O)(=O)N(C)Cc3ccco3)ccc21 | 1.45% (inactive)
69 | NS(=O)(=O)c1ccc(NC(=O)COC(=O)C2(c3ccc(F)cc3)CCCC2)cc1 | 10.2% (inactive)
70 | COc1cccc(C(=O)Nc2cc3c(cc2Br)OCCCO3)c1 | -1.23% (inactive)
71 | CCOc1ccc(Cn2nnc(C(=O)Nc3ccc(OC)cc3OC)c2N)cc1 | 12.4% (inactive)
72 | O=C(NCCc1nnc2ccc(SCC(=O)N3CCOCC3)nn12)c1ccccc1 | -0.68% (inactive)
73 | CC1(C)OC(=O)C(=CSc2ccc(C(C)(C)C)cc2)C(=O)O1 | 1% (inactive)
74 | NC(=O)c1cc2ccccc2o/c1=N/NC(=O)c1cccc(F)c1 | 1.54% (inactive)
75 | CCCc1ccc(C(=O)[C@@H]2[C@@H](C(C)=O)N3c4ccc(F)cc4C=C[C@@H]3[C@@]23C(=O)Nc2ccccc23)cc1 | -0.96% (inactive)

Row | Compound | activation
76 | O=C(c1ccccc1)c1ccc(OCC(O)CN2CCCC2)cc1 (configuration not stated) | 22.4% (active)
77 | Cc1ccc(C(=O)Oc2ccc(C(=S)N3CCOCC3)cc2)cc1 | 1.56% (inactive)
78 | CC1CN(C(=O)c2ccccc2NS(=O)(=O)c2cccc([N+](=O)[O-])c2)CC(C)O1 (configuration not stated) | 1.41% (inactive)
79 | CCC(C)NC(=O)N[C@@H](CCSC)C(=O)O (some centres not stated) | 0.54% (inactive)
80 | O=c1c2cc(Br)ccc2nc(-c2cccc(Cl)c2)n1O | 39% (active)
81 | CCCN(CCC)CCCNC(=O)CNC(=O)c1nn(-c2ccc(OC)cc2)c(=O)c2ccccc12 | 2.99% (inactive)
82 | O=C(N1CCCC1)C12CC3CC(C1)CC(C(=O)N1CCCC1)(C3)C2 | -0.17% (inactive)
83 | COCCCNC(=S)NCCNc1nc2cc(C)c(C)cc2cc1C#N | -0.33% (inactive)
84 | COc1ccc(OC)c(NC(=O)COC(=O)Cc2ccsc2)c1 | -0.12% (inactive)
85 | O=C(O)c1ccc2c3c(cccc13)C(=O)N(OS(=O)(=O)c1ccccc1)C2=O | 0.24% (inactive)
86 | COc1ccc(S(=O)(=O)N2CCOCC2)c(C)c1C | 0.14% (inactive)
87 | O=C(c1ccc(Cl)cc1)c1ccc(OCC(O)CN2CCCCC2)cc1 (configuration not stated) | 4.01% (inactive)
88 | CN(C)/C=C1/Nc2ccccc2C1=O | 1.1% (inactive)
89 | CCS(=O)(=O)c1ccc(O)c(NC(=O)COc2ccc(Cl)cc2)c1 | 3.1% (inactive)
90 | COc1ccc(C(=O)NC(=S)NC2CCCCC2)cc1 | -0.74% (inactive)
91 | CCOP1(=O)C=C(C(C)(C)C)OC1c1ccc(F)cc1 (configuration not stated) | 0.37% (inactive)
92 | Cc1ccc(N(C(=O)c2snc(C(N)=O)c2N)C(C(=O)NCC2CCCO2)c2c[nH]c3ccccc23)cc1 (configuration not stated) | 2.4% (inactive)
93 | COCC1CCN(C(=O)CCc2nnc(C3(c4ccc(Cl)cc4)CCC3)o2)C1 (configuration not stated) | -0.39% (inactive)
94 | C=CCSc1nc2c(c(=O)[nH]c(=O)n2C)n1Cc1ccccc1 | 0.69% (inactive)
95 | CCSc1nc(C)c(CCOc2cccc(C)c2)c(=O)[nH]1 | -0.28% (inactive)
96 | CCC(C(=O)Nc1ccc2c(c1)OCCO2)c1ccccc1 (configuration not stated) | 1.12% (inactive)
97 | CCNC(=O)CC1C(=O)N(c2ccc(OC)cc2)C(=S)N1CCc1ccncc1 (configuration not stated) | -0.58% (inactive)
